From ChEMBL document CHEMBL1157539, “Thousands of chemical starting points for antimalarial lead identification” (Nature, 2010)

Legend:
Assay type in all cases: functional
[1] = tested on: Plasmodium falciparum; assay: GSK_TCMDC: Inhibition of Plasmodium falciparum 3D7 in whole red blood cells, using parasite LDH activity as an index of growth. Test compounds present at 2uM
[2] = tested on: Plasmodium falciparum; assay: GSK_TCMDC: Inhibition of Plasmodium falciparum Dd2 in whole red blood cells, using parasite LDH activity as an index of growth. Test compounds present at 2uM
[3] = tested on: HepG2; assay: GSK_TCMDC: Percent inhibition of human HepG2 cell line. Test compounds present at 10uM.

Structure (SMILES)	Inhibition [1]	Inhibition [2]	Inhibition [3]
Cc1ccc(-c2nnc(Nc3ccc(OCC(N)=O)cc3)c3ccccc23)cc1S(=O)(=O)NCC1CCCO1 (centres undefined)	92%	70%	0%
CC(C)(C)c1ccc2oc(=O)n(C3CCN(C(=O)c4ccc([N+](=O)[O-])o4)CC3)c2c1	94%	87%	0%
O=C(C=Cc1cccs1)Nc1ccc(-c2nc3ccccc3[nH]2)cc1	83%	3%	0%
CS(=O)(=O)c1ccccc1CNC(=O)c1ccc(-c2cccc(-c3nc4cc(C(F)(F)F)ccc4[nH]3)c2)cc1	91%	4%	36%
Cc1cccc2nc(-c3cccc(-c4ccc(NC(=O)Cc5ccccn5)cc4)c3)[nH]c12	94%	57%	25%
CC(C)[C@H](NC(=O)c1ccc(O)c(-c2ccc(Cl)c(Cl)c2)c1)C(=O)NCCN1CCCCC1	99%	98%	0%
Cc1nc(C(C)Nc2nncc(-c3ccc(Cl)cc3)n2)cs1 (centres undefined)	91%	55%	0%
CN1CCN(Cc2ccc(-c3ccc4c(Nc5ccc(Oc6ccccn6)cc5)ccnc4c3)o2)CC1	100%	99%	13%
Cc1ccc2c(=O)n(C)c(=O)n(C)c2n1	98%	0%	15%
CCC(C)NC(=O)Nc1cccc(-c2cccc(-c3nc4cccc(C)c4[nH]3)c2)c1 (centres undefined)	100%	27%	3%
CCN(CC)CCN(Cc1ccc(-c2ccc(C(F)(F)F)s2)cc1)C(=O)Cn1c(CCc2cccc(F)c2F)nc(=O)c2ccccc21.O=C(O)C(O)C(O)C(=O)O	94%	31%	43%
O=[N+]([O-])c1ccc(-n2nc(Cc3ccccc3)n(Cc3cccc(F)c3)c2=S)c(C(F)(F)F)c1	100%	100%	4%
O=C(Nc1ccc(CN2CCN(S(=O)(=O)c3ccc(Cl)s3)CC2)cc1)c1cccs1.O=C(O)C(F)(F)F	92%	87%	14%
Cn1cnc2c(Nc3ccncc3)nc(-c3ccc(OC(F)(F)F)cc3)nc21.O=C(O)C(F)(F)F	100%	65%	28%
Cc1cc(C(F)(F)F)n2nc(C(=O)N(Cc3cncn3Cc3ccccc3F)CC3CC3)cc2n1	100%	100%	0%
C=CCn1c(Sc2ccc(C#N)c([N+](=O)[O-])c2)nnc1-c1ccc(OC)cc1	96%	74%	0%
O=C(NCCCCN1CCC(c2ccc(-c3ccco3)cc2)CC1)c1ccc(NC(=O)c2ccc(Cl)cc2)cc1	100%	97%	26%
CCOc1ccc(C(=O)Nc2cc(Br)c3c(c2)CNCC3)cc1Br.Cl	96%	21%	18%
COc1ccc2ncc(F)c(CCN3C[C@H](CNCc4cc(F)c5c(c4)NC(=O)CO5)[C@H](O)C3)c2n1.Cl	94%	23%	3%
Clc1ncnc2scc(-c3ccc(Br)cc3)c12	95%	96%	0%
O=C(NC(Nc1ccc([N+](=O)[O-])cc1)C(Cl)(Cl)Cl)c1ccc(Cl)cc1 (centres undefined)	98%	94%	21%
CCc1ccc(C2CCN(CCCCNC(=O)c3ccc(NC(=O)c4ccc(Cl)cc4)cc3)CC2)c(OCC(=O)OC)c1	95%	12%	32%
Fc1ccc2[nH]cc(CCNCc3ccc(-c4cccc(-c5nc6ccccc6[nH]5)c4)cc3)c2c1.O=C(O)C(F)(F)F	100%	99%	69%
O=C(O)C(F)(F)F.O=C1CCCN1CCCNCc1ccc(-c2cccc(-c3nc4cc(C(F)(F)F)ccc4[nH]3)c2)cc1	100%	98%	14%
CCC(C)CC(=O)Nc1ccc(OC)c(S(=O)(=O)N[C@@H]2CCN(C#N)C2)c1 (some centres undefined)	94%	77%	16%
O=S(=O)(Nc1cccc(CCN2CCCCC2CCN2CCCC2)c1)c1cccc2ccccc12 (centres undefined)	97%	6%	23%
Cc1cc(=NN=Cc2cccc(F)c2)c2cccc(C)c2[nH]1	100%	53%	14%
Cl.N=c1n(CCN2CCCCC2)c2ccccc2n1CC(O)c1ccc(Cl)c(Cl)c1 (centres undefined)	97%	97%	50%
